Test results: publication PMC7862700, “An all-to-all approach to the identification of sequence-specific readers for epigenetic DNA modifications on cytosine”

Assays:
Test in all cases: DAPPL (digital affinity profiling via proximity ligation, sequencing); 10 mM Tris-HCl pH 7.5, 50 mM NaCl, 1 mM DTT, 4% glycerol, room temperature, 30 min; GST-TFs on glutathione beads, 16-mer random dsDNA library, 0.1% formaldehyde crosslink after washing; high values mean tight binding
Conditions in all cases: protein: recombinant; tags: N-terminal GST; dsDNA, one strand shown
FLI1 = target: T1, FLI1 (Homo sapiens, UniProt Q01543 1-452)
T1 sequence: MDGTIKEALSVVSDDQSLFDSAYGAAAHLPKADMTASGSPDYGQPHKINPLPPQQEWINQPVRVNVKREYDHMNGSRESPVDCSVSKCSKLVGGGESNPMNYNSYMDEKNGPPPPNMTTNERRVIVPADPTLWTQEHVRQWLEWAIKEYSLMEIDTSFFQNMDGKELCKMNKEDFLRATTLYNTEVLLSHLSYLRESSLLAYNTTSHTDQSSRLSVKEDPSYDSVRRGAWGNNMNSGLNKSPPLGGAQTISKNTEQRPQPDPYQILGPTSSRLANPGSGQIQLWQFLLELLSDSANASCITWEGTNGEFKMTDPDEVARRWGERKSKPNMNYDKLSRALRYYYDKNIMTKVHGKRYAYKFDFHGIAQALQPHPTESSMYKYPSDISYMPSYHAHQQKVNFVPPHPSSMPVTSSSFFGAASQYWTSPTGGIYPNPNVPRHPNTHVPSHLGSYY
Summary of the method: (§1)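 Beads coated with glutathione captured GST-fused human transcription factors that had been expressed in yeast, and the factors were then given DNA barcodes and pooled with a tag-only sample. The pools were incubated with 200 nmole of a random double-stranded 16-mer DNA library in Tris/NaCl/DTT/glycerol buffer for 30 min at room temperature, washed, crosslinked with 0.1% formaldehyde and proximity-ligated with BsaI/T4 ligase at 37 °C for 1 h. PCR amplification and Illumina NextSeq500 sequencing came last. Binding signal is each hexamer's read frequency for a factor divided by its frequency for the tag-only sample.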

ELK1 = target: T2, ELK1 (Homo sapiens, UniProt P19419 1-428)
T2 sequence: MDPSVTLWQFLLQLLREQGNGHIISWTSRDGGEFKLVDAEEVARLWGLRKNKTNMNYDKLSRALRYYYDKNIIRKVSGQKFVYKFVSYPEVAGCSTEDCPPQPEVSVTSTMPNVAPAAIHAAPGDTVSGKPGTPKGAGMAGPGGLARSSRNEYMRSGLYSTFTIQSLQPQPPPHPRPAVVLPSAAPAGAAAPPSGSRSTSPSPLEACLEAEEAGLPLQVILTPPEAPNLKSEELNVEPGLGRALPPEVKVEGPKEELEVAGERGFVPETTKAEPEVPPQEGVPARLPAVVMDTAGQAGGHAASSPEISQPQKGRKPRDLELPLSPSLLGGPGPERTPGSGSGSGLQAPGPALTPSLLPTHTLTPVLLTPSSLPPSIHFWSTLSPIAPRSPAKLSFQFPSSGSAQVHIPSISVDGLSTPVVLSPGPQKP
Summary of the method: as §1

GABPA = target: T3, GABPA (Homo sapiens, UniProt Q06546 1-454)
T3 sequence: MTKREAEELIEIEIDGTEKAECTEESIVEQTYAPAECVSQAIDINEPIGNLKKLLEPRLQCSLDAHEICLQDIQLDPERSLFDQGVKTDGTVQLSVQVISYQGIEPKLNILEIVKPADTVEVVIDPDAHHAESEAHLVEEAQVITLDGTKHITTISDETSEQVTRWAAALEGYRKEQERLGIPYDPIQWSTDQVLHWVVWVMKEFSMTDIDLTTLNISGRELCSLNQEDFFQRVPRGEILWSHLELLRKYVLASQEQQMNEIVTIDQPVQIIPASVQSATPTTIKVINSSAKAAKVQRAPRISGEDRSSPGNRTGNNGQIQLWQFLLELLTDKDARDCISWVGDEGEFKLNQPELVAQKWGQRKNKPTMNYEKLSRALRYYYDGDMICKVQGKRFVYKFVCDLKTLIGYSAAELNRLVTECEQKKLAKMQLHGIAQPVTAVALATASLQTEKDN
Summary of the method: as §1

ERG = target: T4, ERG (Homo sapiens, UniProt P11308 1-479)
T4 sequence: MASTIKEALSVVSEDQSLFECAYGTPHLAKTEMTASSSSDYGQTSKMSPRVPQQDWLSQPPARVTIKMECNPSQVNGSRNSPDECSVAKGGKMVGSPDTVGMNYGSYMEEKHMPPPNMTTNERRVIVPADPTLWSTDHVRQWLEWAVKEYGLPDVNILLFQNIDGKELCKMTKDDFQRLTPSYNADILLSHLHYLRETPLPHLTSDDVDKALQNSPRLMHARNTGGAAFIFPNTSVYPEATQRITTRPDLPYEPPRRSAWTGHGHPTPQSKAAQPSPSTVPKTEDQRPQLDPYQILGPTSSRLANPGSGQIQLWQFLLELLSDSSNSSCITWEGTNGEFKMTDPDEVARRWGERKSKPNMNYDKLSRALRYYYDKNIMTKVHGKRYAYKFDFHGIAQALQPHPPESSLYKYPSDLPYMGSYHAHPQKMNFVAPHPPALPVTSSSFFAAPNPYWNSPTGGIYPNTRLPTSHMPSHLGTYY
Summary of the method: as §1

ELF1 = ELF1 (Homo sapiens, UniProt P32519 1-619)
Sequence of ELF1 (P32519 whole entry): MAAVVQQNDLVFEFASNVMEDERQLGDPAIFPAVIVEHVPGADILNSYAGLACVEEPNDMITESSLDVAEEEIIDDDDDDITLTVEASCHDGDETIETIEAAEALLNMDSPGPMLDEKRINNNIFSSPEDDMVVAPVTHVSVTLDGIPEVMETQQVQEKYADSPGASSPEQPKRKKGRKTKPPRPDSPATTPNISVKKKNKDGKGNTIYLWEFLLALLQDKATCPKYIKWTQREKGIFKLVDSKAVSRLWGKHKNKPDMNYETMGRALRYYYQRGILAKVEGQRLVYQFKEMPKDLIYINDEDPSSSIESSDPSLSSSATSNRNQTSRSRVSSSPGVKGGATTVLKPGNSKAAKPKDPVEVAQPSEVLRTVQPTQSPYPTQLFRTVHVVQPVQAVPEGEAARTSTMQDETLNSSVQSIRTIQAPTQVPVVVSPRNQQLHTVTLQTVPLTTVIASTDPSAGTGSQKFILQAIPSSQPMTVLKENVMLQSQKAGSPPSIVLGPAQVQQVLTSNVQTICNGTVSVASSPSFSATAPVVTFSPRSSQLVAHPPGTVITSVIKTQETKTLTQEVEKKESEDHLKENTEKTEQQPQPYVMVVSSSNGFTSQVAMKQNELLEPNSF
Summary of the method: as §1

EHF = target: T5, EHF (Homo sapiens, UniProt Q9NZC4 1-300)
T5 sequence: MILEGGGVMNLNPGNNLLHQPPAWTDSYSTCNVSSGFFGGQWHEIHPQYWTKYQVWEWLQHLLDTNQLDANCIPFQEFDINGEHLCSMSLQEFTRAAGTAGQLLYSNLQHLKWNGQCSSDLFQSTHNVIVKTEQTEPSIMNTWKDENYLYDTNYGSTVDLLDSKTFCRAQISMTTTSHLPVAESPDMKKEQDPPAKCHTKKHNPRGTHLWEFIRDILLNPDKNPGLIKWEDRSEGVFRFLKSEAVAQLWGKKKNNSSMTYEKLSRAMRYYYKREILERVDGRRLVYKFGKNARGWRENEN
Summary of the method: as §1

SPI1 = SPI1 (Homo sapiens, UniProt P17947 1-270)
Summary of the method: as §1

SPIB = SPIB (Homo sapiens, UniProt Q01892 1-262)
Sequence of SPIB (Q01892 whole entry): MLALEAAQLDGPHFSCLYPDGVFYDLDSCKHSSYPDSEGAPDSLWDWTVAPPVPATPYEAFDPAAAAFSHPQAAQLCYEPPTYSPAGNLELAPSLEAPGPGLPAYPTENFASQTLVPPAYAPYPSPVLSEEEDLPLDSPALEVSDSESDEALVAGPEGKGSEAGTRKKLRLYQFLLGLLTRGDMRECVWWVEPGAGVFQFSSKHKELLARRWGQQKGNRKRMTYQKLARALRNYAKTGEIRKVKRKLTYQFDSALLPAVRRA
Summary of the method: as §1

ELK3 = target: T6, ELK3 (Homo sapiens, UniProt P41970 1-407)
T6 sequence: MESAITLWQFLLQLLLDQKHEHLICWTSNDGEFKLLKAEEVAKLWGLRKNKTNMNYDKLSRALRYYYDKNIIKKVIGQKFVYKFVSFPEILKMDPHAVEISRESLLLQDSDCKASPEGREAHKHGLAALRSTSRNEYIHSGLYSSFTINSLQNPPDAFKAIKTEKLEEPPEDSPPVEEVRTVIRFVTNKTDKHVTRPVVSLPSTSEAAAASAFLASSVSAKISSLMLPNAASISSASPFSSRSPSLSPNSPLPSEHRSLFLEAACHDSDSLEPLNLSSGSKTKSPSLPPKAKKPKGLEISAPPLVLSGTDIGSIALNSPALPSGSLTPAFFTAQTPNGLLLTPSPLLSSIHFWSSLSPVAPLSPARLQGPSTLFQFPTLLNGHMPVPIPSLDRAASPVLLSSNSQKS
Summary of the method: as §1

FEV = target: T7, FEV (Homo sapiens, UniProt Q99581 1-238)
T7 sequence: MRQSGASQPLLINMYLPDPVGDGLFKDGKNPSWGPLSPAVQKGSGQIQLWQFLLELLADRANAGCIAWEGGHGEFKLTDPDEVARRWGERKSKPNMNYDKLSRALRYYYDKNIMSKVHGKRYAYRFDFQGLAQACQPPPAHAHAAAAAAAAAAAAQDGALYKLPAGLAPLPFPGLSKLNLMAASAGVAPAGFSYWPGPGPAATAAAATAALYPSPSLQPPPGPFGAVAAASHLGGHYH
Summary of the method: as §1

ETV5 = ETV5 (Homo sapiens, UniProt P41161 1-510)
Sequence of ETV5 (P41161 whole entry): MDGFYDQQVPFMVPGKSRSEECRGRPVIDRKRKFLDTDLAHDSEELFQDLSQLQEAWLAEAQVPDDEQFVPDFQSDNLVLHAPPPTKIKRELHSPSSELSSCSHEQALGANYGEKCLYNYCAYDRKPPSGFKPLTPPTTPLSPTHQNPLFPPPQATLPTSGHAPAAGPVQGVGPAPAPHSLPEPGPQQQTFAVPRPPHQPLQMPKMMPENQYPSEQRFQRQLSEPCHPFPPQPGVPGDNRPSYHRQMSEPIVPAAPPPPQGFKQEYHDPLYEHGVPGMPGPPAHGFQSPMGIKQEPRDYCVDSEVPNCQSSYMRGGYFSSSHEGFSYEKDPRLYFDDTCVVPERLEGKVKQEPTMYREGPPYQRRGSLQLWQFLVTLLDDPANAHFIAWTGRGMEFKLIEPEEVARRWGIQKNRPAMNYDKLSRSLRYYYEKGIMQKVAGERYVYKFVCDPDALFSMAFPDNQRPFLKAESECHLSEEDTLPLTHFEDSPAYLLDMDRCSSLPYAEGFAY
Summary of the method: as §1

SPIC = target: T8, SPIC (Homo sapiens, UniProt Q8N5J4 1-248)
T8 sequence: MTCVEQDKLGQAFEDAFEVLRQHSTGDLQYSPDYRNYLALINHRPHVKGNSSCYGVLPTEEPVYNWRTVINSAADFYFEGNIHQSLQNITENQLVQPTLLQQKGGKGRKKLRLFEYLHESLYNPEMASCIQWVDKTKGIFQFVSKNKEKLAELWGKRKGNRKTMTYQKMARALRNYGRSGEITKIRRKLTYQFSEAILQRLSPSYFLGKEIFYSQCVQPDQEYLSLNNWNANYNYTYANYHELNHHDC
Summary of the method: as §1

ELF4 = ELF4 (Homo sapiens, UniProt Q99607 1-663)
Sequence of ELF4 (Q99607 whole entry): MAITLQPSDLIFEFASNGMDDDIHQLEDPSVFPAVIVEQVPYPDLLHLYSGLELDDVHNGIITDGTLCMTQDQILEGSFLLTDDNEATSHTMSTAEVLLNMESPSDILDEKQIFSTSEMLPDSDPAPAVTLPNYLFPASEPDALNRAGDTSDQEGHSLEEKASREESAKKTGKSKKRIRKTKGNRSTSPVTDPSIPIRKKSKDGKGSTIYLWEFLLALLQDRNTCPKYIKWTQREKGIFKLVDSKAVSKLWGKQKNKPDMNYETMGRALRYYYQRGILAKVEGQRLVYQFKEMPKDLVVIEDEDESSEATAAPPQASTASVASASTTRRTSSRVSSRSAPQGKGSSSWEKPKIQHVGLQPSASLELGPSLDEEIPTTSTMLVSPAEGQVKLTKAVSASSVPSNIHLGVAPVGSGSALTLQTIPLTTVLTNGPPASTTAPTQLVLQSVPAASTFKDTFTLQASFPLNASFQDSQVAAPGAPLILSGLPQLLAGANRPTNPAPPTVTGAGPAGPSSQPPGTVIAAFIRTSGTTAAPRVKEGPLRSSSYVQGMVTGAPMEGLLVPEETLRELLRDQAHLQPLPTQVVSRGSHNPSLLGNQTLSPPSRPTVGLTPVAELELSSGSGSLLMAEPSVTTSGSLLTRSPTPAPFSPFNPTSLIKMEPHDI
Summary of the method: as §1

ELK4 = target: T9, ELK4 (Homo sapiens, UniProt P28324-2 1-405)
T9 sequence: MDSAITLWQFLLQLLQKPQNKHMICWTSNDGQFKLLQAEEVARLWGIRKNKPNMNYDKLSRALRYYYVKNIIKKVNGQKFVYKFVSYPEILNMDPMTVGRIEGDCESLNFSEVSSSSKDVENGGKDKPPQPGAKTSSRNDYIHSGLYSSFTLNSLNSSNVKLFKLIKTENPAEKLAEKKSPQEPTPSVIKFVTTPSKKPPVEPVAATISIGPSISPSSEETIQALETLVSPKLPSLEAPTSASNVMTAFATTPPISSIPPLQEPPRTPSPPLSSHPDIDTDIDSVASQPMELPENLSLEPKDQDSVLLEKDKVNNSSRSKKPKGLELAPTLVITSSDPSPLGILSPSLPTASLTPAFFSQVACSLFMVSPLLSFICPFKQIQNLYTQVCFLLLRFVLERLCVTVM
Summary of the method: as §1

ETV2 = target: T10, ETV2 (Homo sapiens, UniProt O00321 1-342)
T10 sequence: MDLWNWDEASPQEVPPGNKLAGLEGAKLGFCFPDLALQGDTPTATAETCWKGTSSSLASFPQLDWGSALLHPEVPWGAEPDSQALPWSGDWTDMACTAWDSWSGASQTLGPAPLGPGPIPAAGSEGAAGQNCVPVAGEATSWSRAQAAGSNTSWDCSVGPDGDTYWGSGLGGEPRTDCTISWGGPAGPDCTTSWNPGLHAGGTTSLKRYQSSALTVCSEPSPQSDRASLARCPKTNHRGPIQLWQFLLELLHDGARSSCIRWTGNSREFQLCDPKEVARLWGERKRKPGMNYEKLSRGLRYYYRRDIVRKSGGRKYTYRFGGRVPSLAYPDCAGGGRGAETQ
Summary of the method: as §1

ELF3 = target: T11, ELF3 (Homo sapiens, UniProt P78545 1-371)
T11 sequence: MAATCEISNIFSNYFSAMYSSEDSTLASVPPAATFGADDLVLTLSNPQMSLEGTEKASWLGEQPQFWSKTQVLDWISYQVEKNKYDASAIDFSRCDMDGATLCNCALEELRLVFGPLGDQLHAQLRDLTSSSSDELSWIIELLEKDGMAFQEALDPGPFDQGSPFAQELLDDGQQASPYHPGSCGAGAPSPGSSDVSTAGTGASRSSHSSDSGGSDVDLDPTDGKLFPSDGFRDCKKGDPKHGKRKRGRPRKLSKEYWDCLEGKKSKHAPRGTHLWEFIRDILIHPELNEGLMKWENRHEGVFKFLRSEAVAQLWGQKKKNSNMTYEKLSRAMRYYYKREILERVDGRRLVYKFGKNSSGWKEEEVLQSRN
Summary of the method: as §1

ETV1 = ETV1 (Homo sapiens, UniProt P50549 1-477)
Sequence of ETV1 (P50549 whole entry): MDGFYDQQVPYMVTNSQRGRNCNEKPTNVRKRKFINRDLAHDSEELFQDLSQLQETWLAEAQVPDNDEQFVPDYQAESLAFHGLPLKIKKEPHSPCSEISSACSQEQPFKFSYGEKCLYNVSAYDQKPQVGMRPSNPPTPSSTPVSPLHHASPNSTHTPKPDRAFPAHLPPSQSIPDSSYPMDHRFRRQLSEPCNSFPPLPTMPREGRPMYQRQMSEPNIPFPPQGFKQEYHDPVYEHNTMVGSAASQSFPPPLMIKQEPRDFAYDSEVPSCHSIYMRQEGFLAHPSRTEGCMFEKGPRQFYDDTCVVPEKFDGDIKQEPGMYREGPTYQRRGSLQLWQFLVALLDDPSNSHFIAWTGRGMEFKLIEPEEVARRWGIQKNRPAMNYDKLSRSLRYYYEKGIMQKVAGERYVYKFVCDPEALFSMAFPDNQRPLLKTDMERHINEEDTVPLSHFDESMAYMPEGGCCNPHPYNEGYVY
Summary of the method: as §1

Row | Sequence | binding signal (FLI1) | binding signal (ELK1) | binding signal (GABPA) | binding signal (ERG) | binding signal (ELF1) | binding signal (EHF) | binding signal (SPI1) | binding signal (SPIB) | binding signal (ELK3) | binding signal (FEV) | binding signal (ETV5) | binding signal (SPIC) | binding signal (ELF4) | binding signal (ELK4) | binding signal (ETV2) | binding signal (ELF3) | binding signal (ETV1)
1 | CAACTG | 1.18 fold enrichment (6-mer frequency, TF over GST control) | 1.15 fold enrichment (6-mer frequency, TF over GST control) | 1.15 fold enrichment (6-mer frequency, TF over GST control) | 1.2 fold enrichment (6-mer frequency, TF over GST control) | 1.27 fold enrichment (6-mer frequency, TF over GST control) | 1.17 fold enrichment (6-mer frequency, TF over GST control) | 1.05 fold enrichment (6-mer frequency, TF over GST control) | 1.13 fold enrichment (6-mer frequency, TF over GST control) | 1.09 fold enrichment (6-mer frequency, TF over GST control) | 1.14 fold enrichment (6-mer frequency, TF over GST control) | 1.11 fold enrichment (6-mer frequency, TF over GST control) | 1.13 fold enrichment (6-mer frequency, TF over GST control) | 1.07 fold enrichment (6-mer frequency, TF over GST control) | 1.21 fold enrichment (6-mer frequency, TF over GST control) | 1.23 fold enrichment (6-mer frequency, TF over GST control) | 1.26 fold enrichment (6-mer frequency, TF over GST control) | 1.19 fold enrichment (6-mer frequency, TF over GST control)
2 | AACGCC | 1.07 fold enrichment (6-mer frequency, TF over GST control) | 1.1 fold enrichment (6-mer frequency, TF over GST control) | 1.08 fold enrichment (6-mer frequency, TF over GST control) | 1.06 fold enrichment (6-mer frequency, TF over GST control) | 1.09 fold enrichment (6-mer frequency, TF over GST control) | 1.15 fold enrichment (6-mer frequency, TF over GST control) | 1.06 fold enrichment (6-mer frequency, TF over GST control) | 1.11 fold enrichment (6-mer frequency, TF over GST control) |  | 1.11 fold enrichment (6-mer frequency, TF over GST control) | 1.07 fold enrichment (6-mer frequency, TF over GST control) | 1.03 fold enrichment (6-mer frequency, TF over GST control) | 1.15 fold enrichment (6-mer frequency, TF over GST control) | 1.2 fold enrichment (6-mer frequency, TF over GST control) | 1.08 fold enrichment (6-mer frequency, TF over GST control) | 1.08 fold enrichment (6-mer frequency, TF over GST control) | 1.1 fold enrichment (6-mer frequency, TF over GST control)
3 | AACACC | 1.19 fold enrichment (6-mer frequency, TF over GST control) | 1.18 fold enrichment (6-mer frequency, TF over GST control) | 1.11 fold enrichment (6-mer frequency, TF over GST control) | 1.15 fold enrichment (6-mer frequency, TF over GST control) | 1.11 fold enrichment (6-mer frequency, TF over GST control) | 1.12 fold enrichment (6-mer frequency, TF over GST control) | 1.04 fold enrichment (6-mer frequency, TF over GST control) | 1.16 fold enrichment (6-mer frequency, TF over GST control) |  | 1.15 fold enrichment (6-mer frequency, TF over GST control) | 1.04 fold enrichment (6-mer frequency, TF over GST control) | 1.02 fold enrichment (6-mer frequency, TF over GST control) | 1.14 fold enrichment (6-mer frequency, TF over GST control) | 1.13 fold enrichment (6-mer frequency, TF over GST control) | 1.15 fold enrichment (6-mer frequency, TF over GST control) | 1.09 fold enrichment (6-mer frequency, TF over GST control) | 1.13 fold enrichment (6-mer frequency, TF over GST control)
